# Measured values: PubChem BioAssay
# Active and inactive are the calls of the source.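 Rule for the calls, unless noted: active = compounds lowering colon cancer cell viability after pretreatment blocking the GSK3B kinase; inactive = the rest.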
# Key:
# [1] = Wnt pathway potentiators raising nuclear beta-catenin – imaging, WNT3A-conditioned medium, mouse C2C12, NPC library, primary screen (AID 1117326; in the data active = nuclear beta-catenin stimulation mostly above about 4.2%, no sharp cut-off; inactive = mostly below about 10%; note: reference of the scale not given here); settings: stronger effect = higher value
# [2] = stimulators of insulin release from INS-1E, primary screen, cell-based, 5 mM glucose, NPC library (AID 1117329;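 active = compound raises insulin release from rat beta cells at 5 mM glucose, no numeric limit stated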; note: reference of the scale not given here); settings: rat INS-1E insulin secretion, at 10 µM, stronger effect = higher value
# [3] = growth inhibition of GSK3B-pretreated HCT116 cells – cell-based, CellTiter-Glo, 0.2 to 20 µM (AID 1117336); settings: HCT116 viability after GSK3B inhibitor, at 20 µM, stronger effect = higher value
# [4] = inhibition of endothelial tube formation, primary screen, imaging, VEGF stimulated, CD31 staining, tube area, NPC library (AID 1117340;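 active = compound that reduces growth-factor-driven endothelial tube area in a mixed cell culture, no cutoff stated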); settings: VEGF-stimulated ADSC/ECFC co-culture, at 10 µM, stronger effect = higher value
# [5] = GLP1 release stimulators, primary, NCI-H716, NPC library (AID 1117341;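 active = compound raises GLP1 secretion from the human gut endocrine cells, with no numeric limit stated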; note: reference of the scale not given here); settings: NCI-H716 cells, at 10 µM, stronger effect = higher value
# [6] = HCT116 colon cancer cell growth inhibition, primary screen, CellTiter-Glo luminescence, NPC library (AID 1117342;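 active = compounds that lower survival of HCT116 colon cancer cells in the luminescence readout, no numeric limit stated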); settings: at 20 µM (top of the series)
# [7] = reduced SW480 viability measured with CellTiter-Glo, NPC library, primary (AID 1117343;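 active = compounds that lower viability of the colon cancer cells in the luminescence readout, with no numeric limit stated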); settings: CellTiter-Glo luminescence; at 20 µM (top of the series)
# [8] = NPC library primary testing for decreased DLD-1 cell viability via CellTiter-Glo (AID 1117346;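 active = compounds that lower survival of DLD-1 colon cancer cells in the luminescence readout, no cutoff given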); settings: DLD-1 viability, CellTiter-Glo luminescence; at 20 µM (top of the series)
Compound,nuclear beta-catenin stimulation ([1]; at 10 µM),"nuclear beta-catenin stimulation ([1]; stimulation, at 2 µM)",insulin secretion stimulation [2],viability decrease [3],tube area decrease [4],GLP1 secretion stimulation [5],inhibition of viability [6],viability decrease (inhibition) [7],viability decrease (inhibition) [8]
Cc1ccc(C(C)OC(=O)C2(C)CCC(C(=O)O)C2(C)C)cc1 (stereo unspecified),-0.2% (inactive),-2.1%,2.1% (inactive),-5% (inactive),-0.8% (inactive),0.6% (inactive),0.3% (inactive),-11.8% (inactive),14.4% (inactive)
COc1ccc(/C=C/C(=O)c2ccc(OC)cc2OC)cc1,7.4% (inactive),-0.5%,2.6% (inactive),77.7% (active),54.9% (active),-6.1% (inactive),58.1% (active),94.5% (active),81.6% (active)
OCC(O)CS (stereo unspecified),-0.5% (inactive),0.8%,0.7% (inactive),-84.2% (inactive),27.8% (inactive),0.4% (inactive),6.77% (inactive),-24% (inactive),-8.2% (inactive)
N#CSCC(=O)O,0.3% (inactive),1%,0.5% (inactive),-47.6% (inactive),2.4% (inactive),-0.1% (inactive),-4.8% (inactive),-6.2% (inactive),-5.4% (inactive)
OC[C@]1(O)OC[C@@H](O)[C@H](O)[C@@H]1O,3.7% (inactive),0.4%,-1.9% (inactive),-2.95% (inactive),7.1% (inactive),-6% (inactive),-4.9% (inactive),92.3% (active),9.6% (inactive)
CC(NN)c1ccccc1 (stereo unspecified),1.9% (inactive),-2.2%,3.35% (inactive),13.8% (inactive),-6.7% (inactive),-0.4% (inactive),9.9% (inactive),4.9% (inactive),14.8% (inactive)
OCCCc1ccccc1,1.8% (inactive),4.5%,3.2% (inactive),9.55% (inactive),-11.1% (inactive),4.3% (inactive),-1.15% (inactive),-15.8% (active),7.85% (inactive)
CC1(C)OC(=O)Nc2ccc(Br)cc21,3% (inactive),-1%,6.1% (inactive),9.6% (inactive),13.5% (inactive),-2% (inactive),-4.8% (inactive),20.9% (inactive),2.5% (inactive)
O=C(O)Cc1ccc2c(c1)C(=O)c1ccccc1CO2,0.5% (inactive),0.6%,0.2% (inactive),-4.5% (inactive),-16.2% (inactive),1.7% (inactive),-7.1% (inactive),-5.2% (inactive),-10.1% (inactive)
CC(=O)c1ccc(O)c(C(N)=O)c1,0.2% (inactive),-1.6%,0.6% (inactive),20.8% (inactive),-0.3% (inactive),1.6% (inactive),0.1% (inactive),-10.5% (inactive),6.9% (inactive)
CCC1(c2cnc[nH]2)Cc2ccccc2C1,1.2% (inactive),1.5%,13.1% (inactive),38% (inactive),22.4% (inactive),-3.3% (inactive),-0.4% (inactive),19.3% (inactive),38.2% (inactive)
CCOC(=O)c1cccnc1,0.1% (inactive),0.3%,-2.3% (inactive),-2.55% (inactive),-7.8% (inactive),1.1% (inactive),-17.8% (inactive),58.1% (active),-9.05% (inactive)
CC(CSC(=O)c1ccccc1)C(=O)N1C[C@@H](Sc2ccccc2)C[C@H]1C(=O)O (stereo partly specified),-1% (inactive),-0.2%,6.4% (inactive),-18.3% (inactive),-27% (inactive),-4% (inactive),6.5% (inactive),47.6% (inactive),27.7% (inactive)
Nc1ccncc1N,0.2% (inactive),0.5%,-0.7% (inactive),-2.2% (inactive),-31% (inactive),3.3% (inactive),3.4% (inactive),7.7% (inactive),6.9% (inactive)
O=C(O)CNC(=O)CNC(=O)CNC(=O)CSC(=O)c1ccccc1,-0.8% (inactive),-1.6%,1.2% (inactive),-1.9% (inactive),-8.3% (inactive),4.6% (inactive),0.6% (inactive),12.5% (inactive),14.5% (inactive)
O=C(OCC(O)CO)c1ccccc1Nc1ccnc2c(C(F)(F)F)cccc12 (stereo unspecified),1% (inactive),0.5%,-0.3% (inactive),-37% (inactive),-5.3% (inactive),4.1% (inactive),12% (inactive),30.4% (inactive),-17.2% (inactive)
N/C(=N\N=C\c1ccc(Cl)cc1)N/N=C/c1ccc(Cl)cc1,0.5% (inactive),0.1%,-0.1% (inactive),99.6% (active),108% (active),-3.3% (inactive),99.3% (active),103% (active),102% (active)
CC(C)(C)CC(=O)OCC(=O)[C@@]1(O)CC[C@H]2[C@@H]3CCC4=CC(=O)C=C[C@]4(C)[C@H]3[C@@H](O)C[C@@]21C,3% (inactive),0.9%,0% (inactive),-93.8% (inactive),10.8% (inactive),3.3% (inactive),20.7% (inactive),57.4% (active),13.2% (inactive)
COc1cc(/C=C/C(=O)O[C@H]2CC[C@]34C[C@]35CC[C@]3(C)[C@@H]([C@H](C)CCC=C(C)C)CC[C@@]3(C)[C@@H]5CC[C@H]4C2(C)C)ccc1O,-1.5% (inactive),-1.7%,7.6% (inactive),2.6% (inactive),-12.4% (inactive),0.5% (inactive),10% (inactive),-10.1% (inactive),-6.9% (inactive)
CON=C(C(=O)N[C@@H]1C(=O)N2C(C(=O)O)=C(C[N+]3(C)CCCC3)CS[C@H]12)c1csc(N)n1,-2.1% (inactive),0.2%,3.1% (inactive),4.1% (inactive),2.5% (inactive),-0.7% (inactive),-21.3% (inactive),-14.4% (inactive),-9.8% (inactive)
O=C(OCC(COC(=O)c1cccnc1)(COC(=O)c1cccnc1)COC(=O)c1cccnc1)c1cccnc1,-0.6% (inactive),-0.3%,1.6% (inactive),-13.3% (inactive),-11.4% (inactive),0.8% (inactive),17.4% (inactive),-4.3% (inactive),-2.7% (inactive)
COCCc1ccc(OCC2CO2)cc1 (stereo unspecified),0.9% (inactive),0.3%,0.8% (inactive),-8% (inactive),-12.7% (inactive),0.8% (inactive),-0.6% (inactive),14.3% (inactive),3.3% (inactive)
NS(=O)(=O)c1ccc(NC(=O)CCC(=O)O)cc1,-0.1% (inactive),-0.3%,-2.4% (inactive),-9.65% (inactive),-1.3% (inactive),0.1% (inactive),-10.5% (inactive),-26.6% (inactive),-13.6% (inactive)
Cc1ccc(S(=O)(=O)NC(=O)NC2CCCC2)cc1,0.2% (inactive),0.6%,15.2% (inactive),-1.25% (inactive),-10.7% (inactive),-0.4% (inactive),-18.5% (inactive),44.9% (inactive),9.95% (inactive)
NNC(=O)CP(=O)(c1ccccc1)c1ccccc1,1.5% (inactive),0.6%,-2% (inactive),-2.45% (inactive),34.3% (inactive),1.1% (inactive),-12.6% (inactive),10% (inactive),7.2% (inactive)
O=C(c1ccccc1)c1ccccc1,0.7% (inactive),1.3%,-0.6% (inactive),8.9% (inactive),-20.2% (inactive),2.4% (inactive),22.5% (inactive),21% (inactive),9.1% (inactive)
CCc1ccc(C(=O)C(C)CN2CCCCC2)cc1 (stereo unspecified),-0.3% (inactive),-0.1%,14.3% (inactive),-4.9% (inactive),-30.1% (inactive),-1.5% (inactive),19.2% (inactive),7.4% (inactive),-0.2% (inactive)
CCOC(=O)[C@H](CCc1ccccc1)N[C@H]1CCCN2CCC[C@@H](C(=O)O)N2C1=O,-0.5% (inactive),0.8%,-0.4% (inactive),-16.7% (inactive),-6.5% (inactive),4.4% (inactive),4.2% (inactive),4.5% (active),-2.1% (inactive)
CCC(Cc1c(I)cc(I)c(O)c1I)C(=O)O (stereo unspecified),0.6% (inactive),0.3%,-0.2% (inactive),7.1% (inactive),-23.3% (inactive),-3.4% (inactive),-22.9% (inactive),11.5% (inactive),1.1% (inactive)
